# Screening data: PubChem BioAssay, Columbia University Molecular Screening Center
# Compounds with a hit are over-represented: about 1.2% of the library has one in this group of screens.
# F-actin modifier: cytoskeleton assembly modification; HUVEC TNFa F-actin phalloidin imaging, high content; 91,000 compounds, 0.18% hits; inhibition, % at 2 µM;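 active = inhibition above the batch mean plus 3 SD and confirmed as a hit by visual image inspection, cut at about 30% in these data, passing the limit was not always enough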
# VCAM1 TNFa inh: reduces TNF alpha induced VCAM1 expression in HUVEC. HUVEC TNFa-induced VCAM-1 immunofluorescence, high-content imaging. inhibition, % at 2 µM. 95,000 compounds, 0.48% hits. AID 802;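 active = inhibition above the batch mean plus 3 SD, with images confirmed as a hit by eye, cut at about 37% in these data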
# E-sel TNF inh: TNF alpha driven E-selectin expression inhibition; inhibition, % at 2 µM; AID 1246; HUVEC TNFa-induced E-selectin immunofluorescence, high content; 120,000 compounds, 0.71% hits;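 active = inhibition above the batch mean plus 3 SD, and confirmed as a hit on visual image review, cut at about 43% in these data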
# TNFa cytotox: toxic to HUVEC cells under TNF alpha stimulation; HUVEC TNFalpha-stimulated, Hoechst cell count, imaging; cell count reduction, % at 2 µM; 93,000 compounds, 0.17% hits; AID 848;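 active = cell count reduction exceeding the screen mean by over 5 SD, scaled to untreated wells per plate, cut at about 78% in these data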;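 note: cells counted after 24 h of TNF alpha exposure following the 1 h pretreatment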
# A number is an active result; . = inactive; / = no result shown.
SMILES,F-actin modifier,VCAM1 TNFa inh,E-sel TNF inh,TNFa cytotox
O=C(c1cnsn1)N1CCN(c2ccccc2)CC1,.,.,.,.
Cc1ccc(NC(=O)COC(=O)C2CSC3(C)CCC(=O)N23)cc1S(=O)(=O)N1CCOCC1 (configuration not stated),/,/,.,/
O=C(c1ccco1)N(Cc1ccc([N+](=O)[O-])cc1)c1ccc(Br)cc1,.,.,.,.
CCOC(=O)CSc1nnc(CNC(=O)c2cc(OCC)c(OCC)c(OCC)c2)n1C,.,.,.,.
COc1ccc(-n2c(C)cc(C(=O)COc3ccc(C)nc3[N+](=O)[O-])c2C)cc1,/,/,62,/
OCc1nn2c(c1Br)NC(c1ccccc1)CC2C(F)(F)F (configuration not stated),.,.,.,.
COc1ccc2nc(SCC(=O)N3CC(=O)Nc4ccccc43)c(C#N)cc2c1,.,.,.,.
O=C(CCS(=O)(=O)c1ccccc1)Nc1nc2c(s1)COc1ccccc1-2,46,.,/,.
O=c1cnnc(NCc2ccccc2)[nH]1,.,.,.,.
CCn1nc(C)c(Br)c1Nc1ccc(Br)cc1,/,/,.,/
O=c1n(Cc2ccccc2F)c2ccccc2n1Cc1ccccc1F,31,.,.,.
Cc1cccc(C(=O)Oc2csc(=S)n2C(=O)c2cccc(C)c2)c1,.,.,.,.
Nc1n[nH]c(-c2ccccc2)c1-c1ccccc1,.,.,/,.
CCOC(=O)c1cnc(-n2nc(C)cc2C)nc1N(C)C,.,.,/,.
Cc1ccc(N2C(=O)[C@@H]3C(C(=O)CCN4C(=O)c5ccccc5C4=O)=NN[C@@H]3C2=O)cc1,/,/,65,/
COC(=O)c1cccc(S(=O)(=O)N(Cc2ccco2)Cc2cc3ccc(OC)cc3[nH]c2=O)c1,.,87,/,.
CC(C)(C)OC(=O)NCC(=O)N1CCC(C(=O)O)CC1,.,.,69,.
Cn1nc(C(F)(F)F)c2cc(C(=O)Nc3ccc(F)cc3F)sc21,.,.,/,.
COC(=O)c1cc(S(=O)(=O)N2CCOCC2)c(N2CCOCC2)cc1N1CCOCC1,/,/,56,/
CN(C)S(=O)(=O)c1cc(NC(=O)CSc2nn(-c3ccc(Cl)cc3)c(=S)s2)ccc1Cl,/,/,72,/
O=[N+]([O-])c1ccc(N2CCN(S(=O)(=O)Cc3ccccc3)CC2)cc1N1CCOCC1,.,.,.,.
Cc1nc2ccc(NC(=O)c3cc(S(=O)(=O)N4CCOCC4)ccc3C)cc2s1,.,.,92,.
CCCn1nc([N+](=O)[O-])c(C(C#N)c2nc3ccccc3s2)c(Cl)c1=O (configuration not stated),.,51,.,.
CCC(Sc1nc(N)cc(=O)[nH]1)C(=O)NC(C(=O)OC)c1ccccc1 (configuration not stated),.,.,.,.
COc1cccc(-c2cc3c(=O)n(-c4ccccc4)c(=S)[nH]c3s2)c1,.,.,66,.
SMILES,F-actin modifier,VCAM1 TNFa inh,E-sel TNF inh,TNFa cytotox
CC12CCC(C(=O)Nc3cc(Cl)ccc3Cl)(C/C1=N\O)C2(C)C (configuration not stated),.,.,.,.
COc1cc(NC(=O)CN2CCC(C)CC2)c(C)cc1[N+](=O)[O-],/,/,83,/
CCCn1cnc2c(sc3nc4c(cc32)CSC(C)(C)C4)c1=O,.,.,.,86
Cc1c(NC(=O)C(C)N2CC(C)OC(C)C2)c(=O)n(-c2ccccc2)n1C (configuration not stated),.,.,.,.
CS(=O)(=O)N1CCC(Oc2ccccc2C(=O)N2CCN(CC3CC3)CC2)CC1,/,/,.,/
COc1cc(NC(=O)CN2C(=O)NC(C)(CC(C)C)C2=O)cc(OC)c1 (configuration not stated),.,93,.,.
O=C(COc1ncnc2cc([N+](=O)[O-])ccc12)NCc1ccc2c(c1)OCO2,.,.,.,.
CC(=O)c1cccc(Nc2nc(-c3cccc([N+](=O)[O-])c3)cs2)c1,.,39,.,.
CN(c1ccccc1)S(=O)(=O)c1ccc(NC(=S)Nc2ccccc2)cc1,.,.,87,.
Cc1ccc(NC(=O)CCNCc2ccco2)cc1S(=O)(=O)N(C)C,/,/,.,/
COc1ccc(C2C(C#N)=C(N)Oc3c2oc(CO)cc3=O)c(OC)c1OC (configuration not stated),.,.,/,.
CC1(C)Cc2nc3sc4c(=O)n(Cc5ccccc5)cnc4c3cc2CS1,/,/,.,/
CC(C)C(=O)Nc1nc(-c2ccccc2)ns1,.,.,.,/
COC(=O)Cc1ccc(NC(=S)N2CCN(c3ccc(F)cc3)CC2)cc1,/,/,.,/
COc1ccc(CCNC(=O)COc2ncnc3cc([N+](=O)[O-])ccc23)cc1,/,/,74,/
C=CCn1c(SCc2c(C)noc2C)nc2cc(C(=O)O)ccc2c1=O,/,/,.,/
CCOC(=O)c1[nH]c(C)c(C(=O)OCC(=O)N(C)C2CCS(=O)(=O)C2)c1C (configuration not stated),/,/,.,/
CCOC(=O)CSc1nc2cc(OC)ccc2cc1C#N,.,.,100,.
O=C(O)c1ccc(NCc2ccncc2)cc1,.,.,/,84
CCS(=O)(=O)Nc1ccc(-c2cc(-c3ccccc3)c3cc(C)ccc3n2)cc1,/,/,79,/
Cc1c(SCCO)c(=O)[nH]c2cc3c(cc12)OCO3,.,.,/,.
S=C(NCc1cccs1)Nc1cccc(Cl)c1Cl,/,/,81,/
Cc1cccc(NC(=O)Nc2ccc(C#N)cc2)n1,/,/,55,/
Cc1ccc(C)c(N2C(=O)c3cc(N4CCOCC4)c([N+](=O)[O-])cc3C2=O)c1,/,/,.,/
CCN(C(=O)COC(=O)CNC(=O)c1ccc(C)s1)c1ccccc1,/,/,.,/
SMILES,F-actin modifier,VCAM1 TNFa inh,E-sel TNF inh,TNFa cytotox
Cc1ccc(N(CN2CCCC2=O)C(=O)c2ccc(OC(C)C)cc2)cc1,.,.,.,79
O=c1cc(-c2ccccc2)c2ccccc2[nH]1,.,.,65,.
O=C(Nc1nc(-c2ccc(Cl)cc2)cs1)c1cccnc1,.,.,.,.
COCCNC(=O)c1ccc(N(C)S(=O)(=O)c2ccc(OC)c(OC)c2)cc1,.,.,100,.
COc1ccc(-c2cc(=O)[nH]c(NCc3ccccc3)n2)cc1,.,100,.,99
O=C(COc1ccc(-c2nnco2)cc1)NCc1ccccc1Cl,/,/,77,/
O=C(Nc1cccn2ncnc12)c1ccccc1,.,.,.,.
CCOc1cc(N2CCOCC2)c(OCC)cc1NS(=O)(=O)c1ccc(Cl)s1,.,.,89,.
Cc1nccn1-c1ccc(C(F)(F)F)cc1NC=O,73,.,.,.
O=C(C1CCCO1)N1CCN(c2c3c(nc4cc(-c5ccc(F)cc5)nn24)CCC3)CC1 (configuration not stated),.,.,65,.
CCC1=Nc2cc(C(=O)NCCCOC)ccc2Sc2ccccc21,.,60,.,.
CC12CCC3(CO)COC(c4ccccc4O1)C2C3 (configuration not stated),/,/,55,/
CC1=[N+](C)N(c2ccccc2)C(=O)C1N=Cc1c(Cl)cccc1Cl (configuration not stated),/,/,.,/
COc1ccc(-n2nc3c(c2NC(=O)c2cc(Br)ccc2Cl)CS(=O)C3)cc1 (configuration not stated),.,.,83,.
Cc1c(Nc2cc(Cl)c3nonc3c2[N+](=O)[O-])c(=O)n(-c2ccccc2)n1C,/,/,100,/
CCc1nnc(NC(=O)C2CCC2)s1,.,.,.,.
COc1cc(/C=N/Nc2snc(SC)c2C#N)ccc1O,.,43,/,.
